Source: PubChem
esBAF inh: inhibitors of esBAF chromatin remodeling in mouse ES cells | Bmi1-luciferase knock-in reporter, 24 h; 100% = twice the neutral-well signal | reporter increase, % at 12.5 µM | 350,000 tested, 2% active; in the data active = activation above about 40%; inconclusive = no clear call, values can overlap the other calls;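 also: a rise in the Bmi1 reporter signal indicates esBAF inhibition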
Wnt bcat act: Wnt/beta-catenin pathway activation. activation, % at 9.35 µM. Wnt/beta-catenin reporter cell assay, activator, plate reader. 300,000 tested, 1.2% active; in the data active = activation above about 30%, passing the limit was not always enough; inconclusive = no clear call, values can overlap the other calls
GAA850 FXN act: frataxin GAA850 promoter activation | HEK293 lucGAA850 FXN promoter luciferase reporter, 24 h; percent of 10 µM SAHA response | activation, % at 6 µM | 360,000 tested, 0.56% active;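 active = activation above the average of all compounds screened plus 3 SD, cutoff fixed separately per campaign, cut at about 7.5% in these data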
MITF TRPM1 HTS: MITF TRPM1 promoter activation in melanoma cells | 300,000 tested, 0.75% active | SK-MEL-5 TRPM1-promoter luciferase, 24 h; % of positive control, neutral wells = 0 | activation, % at 12.5 µM;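 active = mean activation of at least 80% with every replicate also reaching 80%; inconclusive = mean reaches 80% but some replicate falls short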
AHR activator: activators of human aryl hydrocarbon receptor; AID 2796; 320,000 tested, 2.5% active; AHR-responsive luciferase reporter cells, luminescence; activation, % at 5 µM; in the data active = activation above about 47%
Target sequence (P35869 whole entry, looked up): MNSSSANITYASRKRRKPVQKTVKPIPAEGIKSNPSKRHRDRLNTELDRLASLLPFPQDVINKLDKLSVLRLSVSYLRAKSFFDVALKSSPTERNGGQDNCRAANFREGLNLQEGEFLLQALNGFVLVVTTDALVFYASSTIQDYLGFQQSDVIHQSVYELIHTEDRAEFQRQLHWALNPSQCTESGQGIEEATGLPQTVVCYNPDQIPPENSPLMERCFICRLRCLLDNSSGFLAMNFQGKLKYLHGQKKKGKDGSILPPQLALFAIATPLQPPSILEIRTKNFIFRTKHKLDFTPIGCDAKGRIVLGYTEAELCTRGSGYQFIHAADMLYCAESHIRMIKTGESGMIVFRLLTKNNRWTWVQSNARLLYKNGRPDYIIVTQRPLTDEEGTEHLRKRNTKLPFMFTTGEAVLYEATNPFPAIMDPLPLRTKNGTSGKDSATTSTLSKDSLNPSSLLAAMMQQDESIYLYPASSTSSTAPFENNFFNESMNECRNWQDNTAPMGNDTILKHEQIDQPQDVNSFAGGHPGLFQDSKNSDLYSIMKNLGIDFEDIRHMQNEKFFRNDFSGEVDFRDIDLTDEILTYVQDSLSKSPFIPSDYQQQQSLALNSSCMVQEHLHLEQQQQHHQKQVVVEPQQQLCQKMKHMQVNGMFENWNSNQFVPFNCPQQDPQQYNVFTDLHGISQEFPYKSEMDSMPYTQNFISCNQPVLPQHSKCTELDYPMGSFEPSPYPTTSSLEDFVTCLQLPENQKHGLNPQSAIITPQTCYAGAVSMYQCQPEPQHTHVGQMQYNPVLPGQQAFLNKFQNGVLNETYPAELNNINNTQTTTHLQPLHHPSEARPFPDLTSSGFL
Numbers stand for hits; 0 = inactive; ? = inconclusive; - = no result shown. A selection: hits, their analogues and other compounds. The true share with any hit is near 4.2%.

SMILES | esBAF inh | Wnt bcat act | GAA850 FXN act | MITF TRPM1 HTS | AHR activator
CC#CCOCC1CNC(=O)O1 (configuration not stated) | 0 | 429.0 | 0 | - | -
O=C(Nc1cc(Cl)ccc1-n1cncn1)c1ccc([N+](=O)[O-])s1 | 0 | - | 0 | 0 | 68
Cn1cccc1C(=O)N/N=C/c1c(Cl)cccc1Cl | 0 | 0 | 0 | 92 | 0
CS(=O)(=O)N1CCN(c2ncnc3c2cnn3-c2ccccc2)CC1 | - | 0 | 0 | 0 | 0
C[C@H]1CN([C@@H](C)CO)C(=O)c2cc(C#CC3CCCCC3)cnc2O[C@@H]1CN(C)S(=O)(=O)c1ccc(F)cc1 | 0 | - | - | - | -
COc1ccc(S(=O)(=O)N(C)C[C@@H]2Oc3ccc(NS(=O)(=O)c4ccccc4)cc3CC(=O)N([C@H](C)CO)C[C@@H]2C)cc1 | 0 | - | - | - | -
O=C(Nc1ccc(Nc2ccccc2)cc1)c1ccccc1F | 52 | 0 | 0 | - | 0
CCC(=O)N[C@H]1CC[C@H](CC(=O)NCC2CCCCC2)O[C@@H]1CO | 0 | - | - | - | -
CCC(=O)NC[C@H]1[C@@H](c2ccc(-c3cccc(F)c3)cc2)[C@@H](CO)N1C(=O)CC | 0 | - | - | - | -
O=C(Nc1nnc(Cc2ccc([N+](=O)[O-])cc2)s1)c1ccc2c(c1)OCO2 | - | 0 | 0 | 0 | 55
CCCn1c(COc2ccc(C(=O)O)cc2)nc2ccccc21 | 0 | 0 | 0 | 0 | 0
CNC(=O)C[C@H]1CC[C@@H]2[C@H](COC[C@H](O)CN2S(=O)(=O)c2ccccc2Cl)O1 | 0 | - | - | - | -
CCCNC(=O)c1cc2c(C(F)(F)F)nn(C)c2s1 | 0 | - | 0 | 0 | 0
O=C(O)c1ccccc1SCc1cn2cc(Cl)ccc2n1 | - | 43 | 0 | 0 | 0
O=C(N/N=C\c1ccncc1)c1ccc(Br)s1 | 0 | 0 | 0 | 0 | -
COc1ccccc1NC(=O)c1cnc2n(c1=O)CCS2 | 0 | 0 | 0 | 0 | 67
C[C@@H]1CN([C@@H](C)CO)C(=O)c2cccc(NS(=O)(=O)c3ccccc3)c2O[C@@H]1CN(C)CC1CCCCC1 | 0 | - | - | - | -
CC1(C)CC(=O)c2c(O)cc(OCc3ccc([N+](=O)[O-])cc3)cc2O1 | 47 | - | 0 | 0 | 0
O=c1cc(-c2ccsc2)oc2ccccc12 | 0 | 0 | 0 | 0 | 0
CCCC(C)c1nnc(NC(=O)COc2ccc3c(c2)OCO3)s1 (configuration not stated) | 0 | 0 | 0 | 0 | 53
CCOC(=O)c1c(C)[nH]c(C(=O)N/N=C/c2ccc(Br)cc2)c1C | - | 0 | 0 | 0 | 66.9
N#C/C(=C\c1ccccc1C(F)(F)F)C(=O)Nc1ccccc1 | - | - | 0 | 0 | 0
O=C1CC(c2ccc(O)cc2)Oc2cc(O)cc(O)c21 (configuration not stated) | 0 | 0 | 0 | 0 | 0
O=c1sc(/C=N/Nc2ccccc2)c(Cl)n1Cc1ccccc1 | - | 46 | 0 | 0 | 0
COc1ccc(/C(C)=N/Nc2nccnc2Cl)cc1 | 46 | 0 | 0 | 0 | 0
SMILES | esBAF inh | Wnt bcat act | GAA850 FXN act | MITF TRPM1 HTS | AHR activator
Cc1cc(O)c(C(=O)Nc2cccc(Cl)c2)c(=O)n1C | 58.8 | 0 | 0 | 0 | 0
COc1ccc2cc(C(=O)c3ccccc3)c(=O)oc2c1 | 66 | - | 0 | 0 | 0
Clc1ccc(N2COC3c4cccc5cccc(c45)C32)cc1 (configuration not stated) | 0 | - | 0 | 0 | 60.1
O=C(Nc1ccc2oc(-c3ccccc3F)nc2c1)c1ncn[nH]1 | 0 | 52 | 0 | 0 | 0
O=[N+]([O-])c1ccc(-c2cn3c(n2)SCC3)cc1 | 59.6 | 0 | 0 | - | 0
COc1cc2c(cc1OC)C1CCc3cc4c(cc3C1N=C2)OCO4 (configuration not stated) | 0 | 51 | 0 | - | -
CO[C@@H]1CN(C)C(=O)c2ccc(NC(=O)C3CCOCC3)cc2OC[C@@H](C)N(C(=O)Nc2ccc(C(F)(F)F)cc2)C[C@H]1C | 0 | - | - | - | -
O=C(C[C@@H]1CC[C@@H]2[C@H](COC[C@H](O)CN2Cc2ccc(Cl)cc2)O1)NCc1ccccc1Cl | 0 | - | - | - | -
O=c1cc(-c2ccccc2)oc2cc(O)cc(O)c12 | 0 | 0 | 0 | 100 | 0
O=C(O)c1cc(-c2ccc(/C=N/NC(=S)Nc3ccccc3)o2)ccc1Cl | - | 0 | 0 | 0 | 0
C[C@H]1CN([C@@H](C)CO)C(=O)Cc2cc(NC(=O)Nc3ccc(F)cc3)ccc2O[C@H]1CN(C)C(=O)Nc1ccc(F)cc1 | 0 | - | - | - | -
Cc1noc(C)c1S(=O)(=O)Nc1ccc2c(c1)CC(=O)N([C@H](C)CO)C[C@@H](C)[C@H](CN(C)Cc1ccc(C(F)(F)F)cc1)O2 | 0 | - | - | - | -
CCN(Cc1cnn(C)c1)C(=O)c1cc(COc2ccc3c(c2)CCCC3)on1 | 46 | 0 | 0 | 0 | 0
Cc1ccc(OC(=O)c2cccc(S(=O)(=O)N3CCCC3)c2)c(-n2nc3ccccc3n2)c1 | - | 104 | 0 | 99 | 0
O=C(C[C@H]1CC[C@H](NC(=O)Nc2ccc(C(F)(F)F)cc2)[C@H](CO)O1)NCc1ccccn1 | 0 | - | - | - | -
c1ccc(-c2ccc(-n3ccnc3)cc2)cc1 | 56 | ? | 0 | 0 | 0
COc1cc(C(=O)O)nc2ccccc12 | 0 | - | 0 | 0 | 0
COc1ccc(-c2ccc3c(c2)[C@@H]2[C@@H](CCN2C(=O)CN2CCOCC2)[C@@H](CO)N3)cc1 | 49 | - | - | - | -
S=C(N/N=C/c1cccs1)NC1CC2CCC1C2 (configuration not stated) | - | 34 | 0 | - | 0
O=C(Nc1ccc(F)cc1)N[C@H]1CC[C@@H](CCNS(=O)(=O)c2ccccc2F)O[C@@H]1CO | 0 | - | - | - | -
C[C@H]1CN([C@@H](C)CO)C(=O)Cc2cc(NS(=O)(=O)c3ccc(F)cc3)ccc2O[C@@H]1CN(C)Cc1ccc(C(F)(F)F)cc1 | 0 | - | - | - | -
C#CCSc1nnc(-c2ccc(C)cc2)o1 | ? | - | 0 | - | 0
CCOC(=O)c1ccc(NC(=O)c2cccc(C)c2[N+](=O)[O-])cc1 | - | 0 | 0 | 0 | 0
CO[C@@H]1CN(C)C(=O)c2cc(NS(=O)(=O)c3ccccc3Cl)ccc2OC[C@@H](C)NC[C@@H]1C | 0 | - | - | - | -
C[C@H]1CN([C@@H](C)CO)C(=O)c2cccc(NC(=O)Nc3cccc4ccccc34)c2O[C@H]1CN(C)Cc1ccc(Oc2ccccc2)cc1 | 0 | - | - | - | -
SMILES | esBAF inh | Wnt bcat act | GAA850 FXN act | MITF TRPM1 HTS | AHR activator
c1ccc(CNc2nc3ccccc3n3cnnc23)nc1 | 0 | 0 | 0 | 0 | 50.4
COc1cc(C(=O)Nc2ccc(C(C)=O)cc2)c(Br)c(OC)c1OC | 47.6 | 0 | 0 | 0 | 0
Cc1cc(C(=O)COc2ccccc2[N+](=O)[O-])c(C)n1C1CC1 | - | ? | 0 | 0 | 63
Oc1ccccc1/C=N/N1CCCCC1 | - | 0 | 0 | 0 | 0
CC(=O)Nc1sc(C)c(C)c1C(=O)OCC(=O)Nc1ccccc1 | 0 | 0 | 0 | 0 | 0
COc1cc(C2C(C#N)=C(N)OC3=C2C(=O)CC(C)(C)C3)cc([N+](=O)[O-])c1O (configuration not stated) | - | 40 | 0 | 0 | 0
COc1ccc(C2CC(=O)c3c(O)cc(O)cc3O2)cc1O (configuration not stated) | 52 | 0 | 0 | 0 | -
O=C(NCCOc1ccccc1)c1ccccc1Cl | 0 | 34.6 | 0 | 0 | 0
C[C@@H]1CN([C@@H](C)CO)C(=O)c2cc(NC(=O)NC3CCCCC3)ccc2O[C@@H](C)CCCCO[C@H]1CN(C)C(=O)Nc1ccccc1 | 0 | - | - | - | -
Cc1occc1C(=O)N/N=C/C=C/c1ccc(N(C)C)cc1 | 61 | 0 | 0 | 0 | 0
